{
  "source": "paper PMC7819943",
  "about": "“Rice protein-binding microarrays: a tool to detect cis-acting elements near promoter regions in rice”",
  "note": "Over roughly 68,000 sequences, “fluorescence intensity (a.u.)” has its median near 9,100; the highest 2% begin near 16,000. The full list was thinned out, with the highest values kept by preference.",
  "data": [
    {"molecular_target": "OsWRKY34 (Oryza sativa, UniProt Q0JBA9 1-250)", "sequence (Q0JBA9 entry or part of it)": "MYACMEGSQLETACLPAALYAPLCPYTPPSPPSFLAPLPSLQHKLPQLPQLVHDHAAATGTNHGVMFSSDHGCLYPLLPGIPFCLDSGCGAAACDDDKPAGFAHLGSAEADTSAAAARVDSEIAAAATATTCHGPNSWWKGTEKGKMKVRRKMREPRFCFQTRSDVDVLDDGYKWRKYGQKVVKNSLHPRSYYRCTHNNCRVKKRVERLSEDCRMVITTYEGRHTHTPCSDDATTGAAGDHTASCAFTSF", "assay": "protein-binding microarray (RPBM); PBS, 2% BSA, 51.3 ng/ul salmon testes DNA, 50 uM zinc acetate, 200 nM TF, 25 C, 1 h; high values mean tight binding", "conditions": "protein: recombinant; tags: N-terminal polyhistidine and DsRed monomer fusion (pET32a); label: CyDye5-dUTP incorporated in the synthesized complementary strand; 3' TTTTT single-stranded linker to array surface; dsDNA, one strand shown", "method_in_brief": "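Using Ni–NTA, transcription factors fused N-terminally to polyhistidine and DsRed were purified after expression in E. coli BL21-CodonPlus. These were incubated at 200 nM with a blocked, double-stranded custom Agilent array for 1 h at 25 °C in a buffer containing 50 µM zinc acetate, and the array was washed. The binding signal is per-feature fluorescence intensity (arbitrary units) on an Axon 4000B scanner.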", "values": [
      {"sequence": "TGGGTTGTGGCAGTGTCTTATAAGGCTATATTAAGTCTATCGGAGTCACCTAGTGCAG", "binding signal": "8060 fluorescence intensity (a.u.)"},
      {"sequence": "TTGCTGTCTTGCGTGTTCATGCTGCCCCGCGGGCGTTGAGCGGAGTCACCTAGTGCAG", "binding signal": "9010 fluorescence intensity (a.u.)"},
      {"sequence": "TACCAACATTGTAGCAACAGATTCATCTCTCTTTTTTTTTCGGAGTCACCTAGTGCAG", "binding signal": "18100 fluorescence intensity (a.u.)"},
      {"sequence": "GTGACCCAACATTCAGATTCATCTTTTTTTTTCACCTTCTCGGAGTCACCTAGTGCAG", "binding signal": "11300 fluorescence intensity (a.u.)"},
      {"sequence": "TTTTCATTGTGTTGTAGCCAACAGCCACATTGTTTTCTTTCGGAGTCACCTAGTGCAG", "binding signal": "8080 fluorescence intensity (a.u.)"},
      {"sequence": "AGTCACGAATCAAACAACCCCTTAAACTGTATTTGATTGTCGGAGTCACCTAGTGCAG", "binding signal": "8060 fluorescence intensity (a.u.)"},
      {"sequence": "TCTCTGCTTCTCGTTGTTCTTGGTTGGTTGTTGTTGTAGACGGAGTCACCTAGTGCAG", "binding signal": "19400 fluorescence intensity (a.u.)"},
      {"sequence": "AGCGATACTCTACTGCTACCTTGTCCCAACATGCTGGGCTCGGAGTCACCTAGTGCAG", "binding signal": "8260 fluorescence intensity (a.u.)"},
      {"sequence": "GGCTGGGCTTTTTGGGCTTTCTTTGATCTATATTTTGAGACGGAGTCACCTAGTGCAG", "binding signal": "18200 fluorescence intensity (a.u.)"},
      {"sequence": "TGTTCTACTTGGCTGTCTCATACTTTTTTTATTTCTCTCTCGGAGTCACCTAGTGCAG", "binding signal": "11200 fluorescence intensity (a.u.)"},
      {"sequence": "CATGTCTATCTTTCTACTATTTATTTTTTTTTGGCAGAGACGGAGTCACCTAGTGCAG", "binding signal": "12700 fluorescence intensity (a.u.)"},
      {"sequence": "CTTGGTTTTCTTGATTTCTTGGGTTCTTGGCTACTGGGGCCGGAGTCACCTAGTGCAG", "binding signal": "9490 fluorescence intensity (a.u.)"},
      {"sequence": "TGGTTCTTGCTCTTGTTCTTGCTGCTGCTGCTTTTGCTCTCGGAGTCACCTAGTGCAG", "binding signal": "9380 fluorescence intensity (a.u.)"},
      {"sequence": "GCTATGAGATTTATATATTTTTTTGTCCTGGGCTTCTTTTCGGAGTCACCTAGTGCAG", "binding signal": "9510 fluorescence intensity (a.u.)"},
      {"sequence": "GCGGTGGTGGACAGTCCCAGACTGACTTGTGGTGGGGACTCGGAGTCACCTAGTGCAG", "binding signal": "9560 fluorescence intensity (a.u.)"},
      {"sequence": "ACTCTCTCTCTCTCTCTGCTTCTTCTTGTGTTGTGCTTGTCGGAGTCACCTAGTGCAG", "binding signal": "9800 fluorescence intensity (a.u.)"},
      {"sequence": "GGCTGGGGTGGGCTCTACTTGACAGACTGATACTCCTACTCGGAGTCACCTAGTGCAG", "binding signal": "19600 fluorescence intensity (a.u.)"},
      {"sequence": "GGGTTCTTGGCTACTGGGGCTGTCTCTCTATCTTTCTTGACGGAGTCACCTAGTGCAG", "binding signal": "21600 fluorescence intensity (a.u.)"},
      {"sequence": "CCCACACGCGCTCCATGCATCTCCACCACGCTCCATGTGTCGGAGTCACCTAGTGCAG", "binding signal": "11000 fluorescence intensity (a.u.)"},
      {"sequence": "CCGTCCGCCATTGCAGCTTCGTTGTTCTGTACCTTCTTGCCGGAGTCACCTAGTGCAG", "binding signal": "10900 fluorescence intensity (a.u.)"},
      {"sequence": "CCGGGTCACACATCCCCTCATACTCGGGCCTTGTTTAGTTCGGAGTCACCTAGTGCAG", "binding signal": "8740 fluorescence intensity (a.u.)"},
      {"sequence": "TACTGCCTCTCTCTGACCCCATTGACCAACTCCGTTGACCCGGAGTCACCTAGTGCAG", "binding signal": "15800 fluorescence intensity (a.u.)"},
      {"sequence": "AGATGGATGCTCTGCCCGCCGCCCTACCACCCTCTGCCATCGGAGTCACCTAGTGCAG", "binding signal": "8030 fluorescence intensity (a.u.)"},
      {"sequence": "GTCTTTTCTTCAAGGTTATCTTTTTTGTCCCTTTTTTATTCGGAGTCACCTAGTGCAG", "binding signal": "15200 fluorescence intensity (a.u.)"},
      {"sequence": "TCATATTGTACCTTCCACTTTTATTCTTTTAAAGCCTATACGGAGTCACCTAGTGCAG", "binding signal": "9560 fluorescence intensity (a.u.)"},
      {"sequence": "AGGCGCTCCATAGGCCTCGTCATCTTCACAGTCACACACCCGGAGTCACCTAGTGCAG", "binding signal": "11200 fluorescence intensity (a.u.)"},
      {"sequence": "GCTGCCTATTCCATACAAATTTCGTAGGTTCATTTCCAACCGGAGTCACCTAGTGCAG", "binding signal": "10000 fluorescence intensity (a.u.)"},
      {"sequence": "TCTAGGTTCTGTTCTATTCGGTTCTAGGTTATCATATTTTCGGAGTCACCTAGTGCAG", "binding signal": "12100 fluorescence intensity (a.u.)"},
      {"sequence": "TTCACTATTGGGTGTTTTTGTCTCGATTCACCTTCATCGTCGGAGTCACCTAGTGCAG", "binding signal": "8840 fluorescence intensity (a.u.)"},
      {"sequence": "TAGATCTCTTGCTTTGGGTGTTGTTTGCTCTAGGTGTTCTCGGAGTCACCTAGTGCAG", "binding signal": "8250 fluorescence intensity (a.u.)"},
      {"sequence": "CGTGTTGGGGTTCTCTTCCTGCTGCTTTGGCCACCTGGGACGGAGTCACCTAGTGCAG", "binding signal": "12500 fluorescence intensity (a.u.)"},
      {"sequence": "GTCGTCGTCTTCGTCTCGAGTTCTTGGTTGGTTGGATCTACGGAGTCACCTAGTGCAG", "binding signal": "19400 fluorescence intensity (a.u.)"},
      {"sequence": "TTTGGGGTGTGTTTTTGTCTAGAGGTAAAGTTTTTAAAGTCGGAGTCACCTAGTGCAG", "binding signal": "10600 fluorescence intensity (a.u.)"},
      {"sequence": "ATGAATTAGGTGTGGTTCTCTTTAATCTGTTATTAGTCATCGGAGTCACCTAGTGCAG", "binding signal": "11000 fluorescence intensity (a.u.)"},
      {"sequence": "CTTCTTCGGATCACTCGGTTGGTTTCTTGGTTTCTTGGTTCGGAGTCACCTAGTGCAG", "binding signal": "13000 fluorescence intensity (a.u.)"},
      {"sequence": "GACTATAGAGGCTTTGTTTGTTTGGGGTGTGTTTTTGTCTCGGAGTCACCTAGTGCAG", "binding signal": "17200 fluorescence intensity (a.u.)"},
      {"sequence": "CATCTACGTGCTCTCTTTGGTTGGGGTGTTCTTGCTGCTACGGAGTCACCTAGTGCAG", "binding signal": "17700 fluorescence intensity (a.u.)"},
      {"sequence": "GATATTGGAGGTGCATCTGTTAGGGTTCGGGTTCTCTCTACGGAGTCACCTAGTGCAG", "binding signal": "16700 fluorescence intensity (a.u.)"},
      {"sequence": "ATTGGTCGTCTTGCTGAGCTCTCGTACTTGGATCTCTCTACGGAGTCACCTAGTGCAG", "binding signal": "11100 fluorescence intensity (a.u.)"},
      {"sequence": "TCTTTTGTATAGCACTGTACCGTATACAACACTGAATACACGGAGTCACCTAGTGCAG", "binding signal": "8080 fluorescence intensity (a.u.)"},
      {"sequence": "CTGTTCCGCCACCTACCACCGAGCCGTTGTCTCCCATGACCGGAGTCACCTAGTGCAG", "binding signal": "10100 fluorescence intensity (a.u.)"},
      {"sequence": "GACGGCGCCCTGCGGCTTCGGTTGCGGGGTGGGTGGTGGCCGGAGTCACCTAGTGCAG", "binding signal": "10300 fluorescence intensity (a.u.)"}
    ]}
  ]
}
